Drawing on PubChem BioAssay AID488890 (Southern Research Specialized Biocontainment Screening …, 2010), this text covers inhibition for 32 compounds.

Screen size: about 320,000 compounds; about 1,300 (0.41%) were called active. Not shown: some 3% with an inconclusive outcome. No rule for the calls is given here. A selection follows. Results with a measured potency or affinity are listed apart.

A short description of this experiment: growth inhibition of non-replicating M. tuberculosis (AID 488890).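 Also: plate controls were DMSO cells for no effect and high antibiotic wells for full effect.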 Conditions: Mycobacterium tuberculosis non-replicating, at 25 µM, stronger effect = higher value.
Turning to `c1ccc(Nc2c(-c3ccco3)nc3ccccn23)cc1`, the inhibition (usually the relative decrease from the control value, in per cent) is 43.1%.

`Cc1ccc(Nc2c(-c3ccco3)nc3ccccn23)cc1`: the inhibition is 43.3%.

Consider `CCOc1ccc(S(=O)(=O)N(CC(=O)NCc2cccnc2)c2ccc(F)cc2)cc1`, for which the inhibition came out at 1.08%.

Regarding `CCN(C[C@H]1N[C@@](CC)(C(=O)OC)[C@H]2C(=O)N(C)C(=O)[C@@H]12)C(=O)Nc1ccc(C)cc1`, the inhibition worked out at 3.1%.

In the case of `O=C(O)C1CC(=O)N(c2ccc3c(c2)OCCO3)C1` (configuration not stated), the inhibition was -10.2%.

For the compound `O=C1c2ccccc2NC(c2ccc3c(c2)OCCO3)N1c1ccc2c(c1)OCCO2` (configuration not stated), the inhibition amounted to 29.3%.

As for `CN1CCN(c2ccc(CNC(=O)c3ccc4c(c3)OCCO4)cc2)CC1`, the inhibition was -0.49%.

As to `Cc1cc(Cl)ccc1NC(=O)COC(=O)c1nc2nccc(C)n2n1`, the inhibition was -0.03%.

Consider `COc1cc2c(cc1OC)CN(CCOc1ccc(Br)cc1)CC2`, for which the inhibition stood at 17.6%.

Regarding `O=C(CN1CCOCC1)c1ccc(Br)cc1`, the inhibition is 61.8%.

Take `O=C(NCCN1CCOCC1)c1ccc(Cl)cc1`: the inhibition is -1.14%.

As for `O=C(CCN1CCOCC1)c1ccccc1`, the inhibition was 75.5%.

Turning to `COc1cc2c(cc1OC)CN(C(=O)CCC(=O)c1ccc(F)cc1)CC2`, the inhibition was found to be 19.6%.

As to `O=C(NCCCN1CCOCC1)c1ccc(Br)cc1`, the inhibition came to 17.1%.

Regarding `CC(CN1CCOCC1)OC(=O)c1ccccc1` (configuration not stated), the inhibition was -8.24%.

On to `CC(CN1CCCC1)OC(=O)c1ccc(Br)cc1` (configuration not stated), for which the inhibition was -10.6%.

Take `O=C(CCc1ccccc1)Nc1ccccc1F`: the inhibition was 18.9%.

On to `COc1ccccc1N(C(=O)CNC(=O)c1ccco1)C(C(=O)NC1CCCC1)c1ccncc1` (configuration not stated), for which the inhibition came out at 2.47%.

Regarding `CSc1cccc(NC(=O)CCNS(=O)(=O)c2ccc3[nH]c(=O)oc3c2)c1`, the inhibition was -8.71%.

On to `O=C(NCCCN1CCOCC1)c1cc2c([nH]c3ccccc32)c(-c2cccc(Br)c2)n1`, for which the inhibition was 77.1%.

As for `CN=C1S/C(=C/c2cn(CC(=O)OC)c3ccccc23)C(=O)N1C`, the inhibition worked out at 47.1%.

Take `O=C(O)C1CC(=O)N(CCOc2ccccc2)C1` (configuration not stated): the inhibition is -0.16%.

As to `CC1CCC(NC(=O)CCNC(=O)c2ccc(Br)cc2)CC1` (configuration not stated), the inhibition worked out at 67.6%.

With `Cn1cnnc1Sc1ccc(C(=O)NCCC23CC4CC(CC(C4)C2)C3)cc1[N+](=O)[O-]`, the inhibition turned out to be 33.9%.

Consider `COc1ccc(C(C)C)cc1S(=O)(=O)NCC1CCCO1` (configuration not stated), for which the inhibition amounted to 16%.

As to `CC1CCCN(CCC(=O)Nc2ccc(Br)cc2)C1` (configuration not stated), the inhibition was 10.6%.

Turning to `CC1CCCN(CCOc2ccc(Br)cc2)C1` (configuration not stated), the inhibition turned out to be 16.9%.

Regarding `COc1ccc(OC)c2c1CC(C)(C)NC2=O`, the inhibition was -28.9%.

On to `COc1ccc(/C=C2\SC(=S)N(CCCC(=O)Nc3ccc(O)cc3)C2=O)cc1`, for which the inhibition was 53.3%.

In the case of `COc1ccc(/C=C2/SC(=S)N(CCCC(=O)Nc3ccc(O)cc3)C2=O)cc1`, the inhibition is 71.1%.

As to `Cc1ccc(S(=O)(=O)CCC(=O)Oc2ccc3c(C)cc(=O)oc3c2)cc1`, the inhibition is 6.87%.

In the case of `CC(C)CNC(=O)N1c2ccccc2Sc2ccccc21`, the inhibition worked out at 30.4%.
